Measurements as given in PubChem BioAssay.

test: 384-well plate pilot, post-Golgi transport modulator project, inhibition of yeast transport mutant growth (AID 636); conditions: absorbance 615 nm, about 18 h, stronger effect = higher value

inhibition, inactive:
COC(=O)c1ccc2c(c1)C(=O)N(C1CCCCC1)C2=O -2.93%
CCOc1ccc(OCC)c(NS(=O)(=O)c2ccc3c(c2)n(C)c(=O)c(=O)n3C)c1 -0.13%
CC(=O)OC(C(=O)NCc1ccco1)c1cccnc1 (configuration not stated) -2.08%
Cc1ccccc1CN1CCN(C(=O)c2cccc(F)c2)CC1 -1.87%
CCN(CC)CCCN1C(=O)C(=O)/C(=C(/O)c2ccc(C)cc2)C1c1ccccn1 (configuration not stated) 6.4%
COc1ccc(CCNS(=O)(=O)c2ccc(C(=O)NCc3ccco3)cc2)cc1OC 1.3%
O=C(Nc1ccc(Cl)c(Cl)c1)Nc1cc(C(=O)N2CCOCC2)ccc1N1CCCCC1 -4.08%
COc1ccc(-c2coc3c(CN4CCCCC4)c(O)c(CN4CCCCC4)c(O)c3c2=O)cc1 0%
CCc1nnc(NC(=O)CSc2nnc(-c3ccoc3C)n2CC(C)C)s1 -4.67%
O=C(O)C1C2CCC(C2)C1C(=O)NCCCn1ccnc1 (configuration not stated) -7.24%
COc1cccc2cc(C(=O)n3ccc(C)n3)c(=O)oc12 -3.29%
CC1(C)CC(=O)c2cc(OCC(=O)N3CCN(c4ccccc4F)CC3)ccc2O1 -0.13%
O=C(CSc1nnc(-c2ccccc2)o1)N1CCc2ccccc2C1 -4.53%
CCS(=O)(=O)c1nc2ccccc2n1CC(=O)N1CCOCC1 -5.32%
O=C(Cn1cnc2sc(-c3ccccc3)cc2c1=O)N1CCOCC1 -1.58%
Cc1ccc(NCc2nnc(SCC(=O)NCc3ccco3)n2CC2CCCO2)cc1Cl (configuration not stated) 5%
Cn1nc(-c2ccc(C(=O)N3CCN(c4ccccc4)CC3)cc2)c2ccccc2c1=O 0.26%
CCc1nnc(NC(=O)CCC(=O)Nc2ccccc2)s1 -4.27%
COc1cccc(-c2csc3nc[nH]c(=O)c23)c1 -5.73%
COc1cccc(-n2c(SCC(=O)OC(C)C)nnc2-c2cccnc2)c1 -1.32%
CC(=O)c1ccc(NC(=O)CSc2nnc(-c3ccoc3C)n2Cc2ccccc2)cc1 -2.27%
O=C(Nc1ccc2c(c1)C(=O)N(C1CCCCC1)C2=O)C1CCCO1 (configuration not stated) -3.33%
CN(Cc1nc(-c2ccncc2)no1)S(=O)(=O)c1ccc(Br)cc1 -5.32%
O=C(CCCN1C(=O)c2ccccc2C1=O)NCc1cccnc1 -2.13%
Nc1nc(CN2CCOCC2)cs1 -1.69%
O=C1CC(C(=O)Nc2ccccc2)C2(CCCC2)O1 (configuration not stated) -2.6%
CCC1(CC)C(=O)N(C)C(=O)NC1=NCc1ccccc1 -7.07%
O=C(CN1C(=O)COc2ccccc21)NCCCN1CCc2ccccc2C1 -1.69%
COc1ccccc1CNC(=O)C1CCN(S(=O)(=O)N2CCCCC2)CC1 -1.97%
CCCN(CCC)CCCNS(=O)(=O)c1ccc2c(c1)oc(=O)n2C -4.4%
O=C(COC(=O)c1ccc(NS(=O)(=O)c2ccc3c(c2)OCCO3)cc1)NCC1CCCO1 (configuration not stated) -1.69%
O=C(c1nc2n(n1)C(c1ccc(Cl)cc1)C=C(c1ccccc1)N2)N1CCOCC1 (configuration not stated) -1.18%
Cc1cc(N2C(=O)C(O)=C(C(=O)c3ccc(C)o3)C2c2cccs2)no1 (configuration not stated) -2.13%
Cc1cc(NCCCn2ccnc2)n2c(nc3ccccc32)c1C#N 4.29%
COc1ccc(CCNS(=O)(=O)c2ccc3c(c2)OCCO3)cc1 -0.53%
Cc1ccc(C)c(C(=O)NC2CC(C)(C)NC(C)(C)C2)c1 -5.71%

test: growth suppression of yeast trafficking mutant, preliminary HTS, modulators of trafficking downstream of Golgi apparatus project, 1536-format plate, OD 615 nm (AID 637; in the data active means inhibition above about 30%); conditions: yeast transport mutant growth, absorbance 615 nm, 18 h; stronger effect = higher value

inhibition, inactive:
COC(=O)c1ccc2c(c1)C(=O)N(C1CCCCC1)C2=O 1.11%
CCOc1ccc(OCC)c(NS(=O)(=O)c2ccc3c(c2)n(C)c(=O)c(=O)n3C)c1 1.27%
CC(=O)OC(C(=O)NCc1ccco1)c1cccnc1 (configuration not stated) 2.86%
Cc1ccccc1CN1CCN(C(=O)c2cccc(F)c2)CC1 -0.16%
CCN(CC)CCCN1C(=O)C(=O)/C(=C(/O)c2ccc(C)cc2)C1c1ccccn1 (configuration not stated) -4.44%
COc1ccc(CCNS(=O)(=O)c2ccc(C(=O)NCc3ccco3)cc2)cc1OC 10.9%
O=C(Nc1ccc(Cl)c(Cl)c1)Nc1cc(C(=O)N2CCOCC2)ccc1N1CCCCC1 -2.22%
COc1ccc(-c2coc3c(CN4CCCCC4)c(O)c(CN4CCCCC4)c(O)c3c2=O)cc1 6.19%
CCc1nnc(NC(=O)CSc2nnc(-c3ccoc3C)n2CC(C)C)s1 11.3%
O=C(O)C1C2CCC(C2)C1C(=O)NCCCn1ccnc1 (configuration not stated) -0.79%
COc1cccc2cc(C(=O)n3ccc(C)n3)c(=O)oc12 7.14%
CC1(C)CC(=O)c2cc(OCC(=O)N3CCN(c4ccccc4F)CC3)ccc2O1 2.06%
O=C(CSc1nnc(-c2ccccc2)o1)N1CCc2ccccc2C1 -5.24%
CCS(=O)(=O)c1nc2ccccc2n1CC(=O)N1CCOCC1 -1.27%
O=C(Cn1cnc2sc(-c3ccccc3)cc2c1=O)N1CCOCC1 1.75%
Cc1ccc(NCc2nnc(SCC(=O)NCc3ccco3)n2CC2CCCO2)cc1Cl (configuration not stated) -3.17%
Cn1nc(-c2ccc(C(=O)N3CCN(c4ccccc4)CC3)cc2)c2ccccc2c1=O 27.3%
CCc1nnc(NC(=O)CCC(=O)Nc2ccccc2)s1 5.71%
COc1cccc(-c2csc3nc[nH]c(=O)c23)c1 5.71%
COc1cccc(-n2c(SCC(=O)OC(C)C)nnc2-c2cccnc2)c1 -3.02%
CC(=O)c1ccc(NC(=O)CSc2nnc(-c3ccoc3C)n2Cc2ccccc2)cc1 -8.57%
O=C(Nc1ccc2c(c1)C(=O)N(C1CCCCC1)C2=O)C1CCCO1 (configuration not stated) -0.63%
CN(Cc1nc(-c2ccncc2)no1)S(=O)(=O)c1ccc(Br)cc1 1.75%
O=C(CCCN1C(=O)c2ccccc2C1=O)NCc1cccnc1 -3.49%
Nc1nc(CN2CCOCC2)cs1 0.95%
O=C1CC(C(=O)Nc2ccccc2)C2(CCCC2)O1 (configuration not stated) -2.38%
CCC1(CC)C(=O)N(C)C(=O)NC1=NCc1ccccc1 3.02%
O=C(CN1C(=O)COc2ccccc21)NCCCN1CCc2ccccc2C1 9.05%
COc1ccccc1CNC(=O)C1CCN(S(=O)(=O)N2CCCCC2)CC1 3.81%
CCCN(CCC)CCCNS(=O)(=O)c1ccc2c(c1)oc(=O)n2C -4.44%
O=C(COC(=O)c1ccc(NS(=O)(=O)c2ccc3c(c2)OCCO3)cc1)NCC1CCCO1 (configuration not stated) -7.78%
O=C(c1nc2n(n1)C(c1ccc(Cl)cc1)C=C(c1ccccc1)N2)N1CCOCC1 (configuration not stated) -1.9%
Cc1cc(N2C(=O)C(O)=C(C(=O)c3ccc(C)o3)C2c2cccs2)no1 (configuration not stated) -6.03%
Cc1cc(NCCCn2ccnc2)n2c(nc3ccccc32)c1C#N 6.51%
COc1ccc(CCNS(=O)(=O)c2ccc3c(c2)OCCO3)cc1 -3.17%
Cc1ccc(C)c(C(=O)NC2CC(C)(C)NC(C)(C)C2)c1 -6.98%
